Giardia FBPA inh: qHTS Assay for Inhibitors of Fructose-1,6-bisphosphate Aldolase from Giardia Lamblia; A8B2U2; purified Giardia FBPA; Potency, µM (doses to about 59.6 µM), without a hit: at the highest dose activity, negative = inhibition, usual class: inhibitors; AID 2451, 2010; actives 0.71% (n = 290,000); further: potency means the concentration at half of the fitted maximal effect; on the % scale 0 is the no-effect control and ±100 the full control effect; nearly all actives have a fitted effect of over 55% in size
Target sequence (A8B2U2 whole entry, looked up): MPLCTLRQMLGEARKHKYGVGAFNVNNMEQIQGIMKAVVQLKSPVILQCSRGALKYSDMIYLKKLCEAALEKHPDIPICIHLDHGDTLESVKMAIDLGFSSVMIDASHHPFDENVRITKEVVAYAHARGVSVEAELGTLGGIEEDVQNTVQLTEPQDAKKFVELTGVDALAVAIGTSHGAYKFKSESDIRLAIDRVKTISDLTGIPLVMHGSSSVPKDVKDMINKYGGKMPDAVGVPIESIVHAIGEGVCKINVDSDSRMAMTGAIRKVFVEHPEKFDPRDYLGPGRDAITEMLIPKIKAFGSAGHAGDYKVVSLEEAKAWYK
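40 nM FBPA preincubated 10 min at RT with compound (up to 57.5 uM final), then substrate plus GAPDH/TPI/NAD/arsenate coupling and diaphorase/resazurin added. Fluorescence read after 20 min at RT, 525/598 nm.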
Pf growth 48h: Primary qHTS for delayed death inhibitors of the malarial parasite plastid, 48 hour incubation; P. falciparum luciferase growth in erythrocytes, 48 h; Potency, µM (highest dose often 28.7 µM), without a hit: top-dose activity change, negative = inhibition, hits mostly inhibitors; actives 5.9% (n = 310,000); AID 504832, 2011; further: potency means the concentration at half of the fitted maximal effect; on the % scale 0 is the no-effect control and ±100 the full control effect
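Luciferase-expressing parasites in RBCs, 2% Hct / 0.1% parasitemia final; RPMI 1640 + 0.5% Albumax; 37 C, 5% CO2, one generation; luminescence read-out, lower signal = inhibition.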
Cycloheximide cs: Cycloheximide Counterscreen for Small Molecule Inhibitors of Shiga Toxin; actives 12% (n = 300,000); cell reporter, cycloheximide protein synthesis inhibition counterscreen; max response, %; in the data active means max response mostly above about 13%, no sharp cut-off; inactive means mostly below about 14%; further: read at 38.3 µM for the half of the compounds with a filed dose; 0% is about no effect
Shiga inhibitor: A qHTS for Small Molecule Inhibitors of Shiga Toxin. Vero cells, Shiga toxin protein synthesis inhibition reporter. inhibition, % at 38.7 µM. actives 9.2% (n = 290,000). AID 2315, 2010; in the data active means inhibition mostly above about 28%, no sharp cut-off; inactive means mostly below about 43%; further: 0% is about no effect
Pf growth 96h: Primary qHTS for delayed death inhibitors of the malarial parasite plastid, 96 hour incubation; Potency, µM (series often up to 28.7 µM), for inactives: at the top dose activity change, negative = inhibition, actives largely listed as inhibitors; AID 504834, 2011; P. falciparum luciferase reporter growth, 96 h; actives 6.9% (n = 320,000); further: potency means the concentration at half of the fitted maximal effect; on the % scale 0 is the no-effect control and ±100 the full control effect
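Infected RBCs, 2% Hct / 0.05% parasitemia final; luciferase-reporter P. falciparum; cpd 96 h, 37 C, 5% CO2; luciferase detection reagent; luminescence.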
NS1 inh: qHTS Assay for Inhibitors of Influenza NS1 Protein Function; AID 2326, 2010; Potency, µM (doses to about 46.1 µM), for inactives: at the top dose activity, positive = more growth; actives 0.4% (n = 270,000); calls by dose curve; further: potency means the concentration at half of the fitted maximal effect; actives are rising curves; nearly all actives have a fitted effect of over 50% in size
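OD600 was taken as the measure of yeast growth restored by compound in an NS1-expressing S. cerevisiae strain. Cells had been washed out of glucose medium and diluted 1:100 into galactose -URA medium, pH 6.0.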
Active calls of the source: *; [ ] = remark or other dose. An excerpt weighted towards active compounds, which were near 21% of everything screened. Unless noted, the call rests on the fitted dose curve; in most records, active means well fitted curve in the direction sought with a large enough effect; inconclusive means small, poorly fitted or top-dose-only effect, or another doubt; inactive means no such curve, though single readings can be large; an effect the other way counts as inactive or inconclusive.

What do the screens show for `COc1ccc(/C(N)=N/OC(=O)Cc2ccc(OC)c(OC)c2)cc1`?
Giardia FBPA inh: -15%; Pf growth 48h: inconclusive; Cycloheximide cs: 18; Shiga inhibitor: 26; Pf growth 96h: inconclusive; NS1 inh: -64%

What do the screens show for `NC(=O)C1CCN(C(=O)Cc2ccc(-c3ccccc3)cc2)CC1`?
Giardia FBPA inh: -5%; Pf growth 48h: -15%; Cycloheximide cs: 53; Shiga inhibitor: 19; Pf growth 96h: -4%; NS1 inh: 22%

How did CCc1nc(CNC(=O)C2CCC(=O)N(CCc3cccc(F)c3)C2)no1 (centres undefined) do in these assays?
Pf growth 48h: 20%; Cycloheximide cs: 9; Shiga inhibitor: 36; Pf growth 96h: inconclusive; NS1 inh: 0%

What do the screens show for `Brc1ccc(-c2csc(-c3c[nH]c4ccccc34)n2)cc1`?
Giardia FBPA inh: 1%; Pf growth 48h: 110%; Cycloheximide cs: 34*; Shiga inhibitor: 86*; Pf growth 96h: 313%; NS1 inh: -16%

What do the screens show for `O=S(=O)(Nc1nc2ccccc2nc1NCC1CCCO1)c1cccc(Cl)c1` (centres undefined)?
Giardia FBPA inh: 9%; Pf growth 48h: 3%; Cycloheximide cs: -2; Shiga inhibitor: -2; Pf growth 96h: -5%; NS1 inh: -2%

What do the screens show for `CN=C1S/C(=C\c2ccc(SC)cc2)C(=O)N1C`?
Giardia FBPA inh: -20%; Pf growth 48h: 68%; Cycloheximide cs: 33*; Shiga inhibitor: 56*; Pf growth 96h: 89%; NS1 inh: -9%

How did Cc1ccsc1CNc1ncnc2ccc(-c3c(C)noc3C)cc12 do in these assays?
Giardia FBPA inh: -12%; Cycloheximide cs: 28; Shiga inhibitor: 57*

How did CCOC(=O)CSc1nc(N2CCOCC2)c2c(c1C#N)CC(C)(C)OC2 do in these assays?
Giardia FBPA inh: 6%; Pf growth 48h: -11%[0.00184 µM]; Cycloheximide cs: -7; Shiga inhibitor: -7; Pf growth 96h: inconclusive; NS1 inh: -7%

What do the screens show for `O=C(CSc1nc2ccccc2c(=O)n1-c1ccc(F)cc1)Nc1ccc(Cl)c(S(=O)(=O)N2CCOCC2)c1`?
Giardia FBPA inh: 2%; Pf growth 48h: 9.3µM*; Cycloheximide cs: -3; Shiga inhibitor: -15; Pf growth 96h: 5.9µM*; NS1 inh: inconclusive

Results for Cc1onc(-c2ccccc2)c1C(=O)N1CCCSC1=Nc1ccccc1 ?
Giardia FBPA inh: -3%; Pf growth 48h: 2.9µM*; Cycloheximide cs: 6; Shiga inhibitor: 12; Pf growth 96h: inconclusive; NS1 inh: -36%

Results for O=C(NCCc1ccccc1)c1cc(-c2ccco2)on1 ?
Giardia FBPA inh: 5%; Pf growth 48h: 496%; Cycloheximide cs: 45*; Shiga inhibitor: 104*; Pf growth 96h: 45%; NS1 inh: -12%

Results for O=C(CSc1nc2ccccc2c(=O)n1-c1ccccc1)NC(=O)CN1CCCC1=O ?
Giardia FBPA inh: 0%; Pf growth 48h: 1%; Cycloheximide cs: -3; Shiga inhibitor: -10; Pf growth 96h: -11%

What do the screens show for `CSc1nc(-c2ccco2)nn1S(=O)(=O)c1ccc(C)cc1`?
Giardia FBPA inh: inconclusive; Pf growth 48h: -5%; Cycloheximide cs: -2; Shiga inhibitor: 29; Pf growth 96h: inconclusive; NS1 inh: -28%

How did O=C(c1ccccc1NS(=O)(=O)c1ccc(Br)cc1)N1CCOCC1 do in these assays?
Pf growth 48h: 8%; Cycloheximide cs: 4; Shiga inhibitor: 8; Pf growth 96h: 4%; NS1 inh: 8%

What do the screens show for `CC1CCN(C(=O)CSc2nnc3ccc(-c4cccnc4)nn23)CC1`?
Pf growth 48h: -27%; Pf growth 96h: inconclusive

How did COc1ccccc1-c1cc(C(F)(F)F)nc(N2CCN(c3ccc(F)cc3)CC2)n1 do in these assays?
Giardia FBPA inh: 0%; Pf growth 48h: -2%; Cycloheximide cs: -2; Shiga inhibitor: -5; Pf growth 96h: 13µM*; NS1 inh: -9%

Results for NC(Cc1ccc(O)c(O)c1)C(=O)O (centres undefined) ?
Giardia FBPA inh: 16µM*

Bioassay records (PubChem)
